Values without a mark were called inactive. The source made the active and inactive calls. Calls follow the shape of the dose curve; as a rule, active = well fitted activation curve with a large enough effect; inconclusive = small, poorly fitted or top-dose-only effect; inactive = flat fitted curve, though single readings scatter.
Potency is read from the fitted curve at half-maximal effect.

The target in the experiment is Peroxisome proliferator-activated receptor alpha (Homo sapiens) (UniProt Q07869). Description: qHTS assay for small molecule agonists of the peroxisome proliferator-activated receptor alpha (PPARalpha) signaling pathway (AID 651778). As to max response: % of control where 0% means no effect. Particulars: PathHunter PPARalpha complementation, chemiluminescence, 6 h; max response: stronger effect = higher value. The text has this: National Center for Advancing Translational Sciences [NCATS]
Chain of Peroxisome proliferator-activated receptor alpha (Homo sapiens) (Q07869 whole entry, looked up): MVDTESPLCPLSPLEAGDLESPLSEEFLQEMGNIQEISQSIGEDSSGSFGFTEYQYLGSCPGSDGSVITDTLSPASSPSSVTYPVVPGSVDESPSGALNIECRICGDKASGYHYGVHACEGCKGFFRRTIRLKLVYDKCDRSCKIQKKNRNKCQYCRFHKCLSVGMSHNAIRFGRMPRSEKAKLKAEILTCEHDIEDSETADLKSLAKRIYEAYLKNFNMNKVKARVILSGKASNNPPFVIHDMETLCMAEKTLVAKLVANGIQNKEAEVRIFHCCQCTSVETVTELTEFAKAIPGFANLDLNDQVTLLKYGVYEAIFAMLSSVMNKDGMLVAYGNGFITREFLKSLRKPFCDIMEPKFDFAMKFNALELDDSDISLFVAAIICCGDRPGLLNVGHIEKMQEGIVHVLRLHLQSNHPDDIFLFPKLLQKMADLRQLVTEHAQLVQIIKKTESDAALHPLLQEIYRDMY
NIH Chemical Genomics Center [NCGC]
U.S. Environmental Protection Agency [EPA]
National Institutes of Environmental Health Sciences [NIEHS]
National Toxicology Program [NTP]
The Peroxisome proliferator-activated receptors (PPARs) are lipid-activated transcription factors of the nuclear receptor superfamily with three distinct subtypes (alpha, garmma and beta/delta). All these subtypes heterodimerize with retinoid X receptor and have different physiological functions. PPARalpha is highly expressed in tissues with high rates of mitochondrial fatty acid oxidation, such as liver, heart, muscle, kidney and cells of the arterial wall. PPARalpha is a major regulator of lipid metabolism and energy homeostasis.
A cell based assay was used to identify activators of PPARalpha. The assay detects binding of a ligand to PPARalpha leading to its activation, translocation and complementation thus forming a functional enzyme capable of hydrolyzing the substrate molecule and generating chemiluminescent signal.
2,000 cells in 6 uL/well were dispensed into white wall/solid bottom 1536-well plates using a Multidrop Combi (Thermo Scientific) dispenser. After incubation 37 C and 5% CO2 overnight, 23 nL compound or DMSO only were transferred by a pin tool. The plates were incubated for 6 hr at 37 C and 5% CO2. 3 ul PathHunter detection reagent (Discoverx) was then added to each well and following 60 min incubation at room temperature, chemiluminescence was quantified on a ViewLux CCD-based plate reader.
As for `CCCCCCCCC(=O)O`, the max response is 1.35%.
Regarding `CCc1cccc(C)c1N(C(=O)CS(=O)(=O)O)[C@@H](C)COC`, the max response is -2.29%.
With `CC(C)=CCC/C(C)=C\CO`, the max response is -0.763%.
With `O=C=NC1CCC(CC2CCC(N=C=O)CC2)CC1` (stereo not given), the max response was -2.73%.
`CS/C(=N\O)C(=O)N(C)C`: the max response is -1.04%.
`Cc1cc(C)c(N)c(Cl)c1`: the max response was -1.91%.
Still for that read-out and setting: the figure for `CC(C)(C)c1cccc(C(C)(C)C)c1O` is -2.21%.
As for `CCCCOCCOCCOC(=O)CCCCC(=O)OCCOCCOCCCC`, the max response was 3.34%.
For `CCSC(=O)N(CC(C)C)CC(C)C`, the max response is -0.436%.
Still for that read-out and setting: with `c1cc(-c2ccncc2)ccn1` the figure was 0.638%; with `CCCCCCCCCCCCN`, -0.939%.
Still for that read-out and setting: with `CC1COCc2cc3c(cc21)C(C)(C)C(C)C3(C)C` (stereo not given) the figure was 7.58%.
On the same count and under the same terms, the figure for `Clc1nc(Cl)c(Cl)c(Cl)c1Cl` is -3.38%; for `NN(c1ccccc1)c1ccccc1` it is -1.16%; for `CCCCCCCCCCCCc1ccccc1` it is -0.756%.
Take `CCCC/C=C/CCCCO`: the max response was -1.7%.
Take `CCCCCCC(O)CCCCCCCCCCC(=O)OC` (stereo not given): the Potency was 20 µM (active).
With `CC(C)OB(OC(C)C)OC(C)C`, the max response was -0.0686%.
As to `CCC(=O)C1C(=O)CC(C(=O)O)CC1=O` (stereo not given), the max response was 1.2%.
Regarding `CCCCCCCCCCCC[N+](C)(C)C`, the max response was -0.842%.
In the case of `c1cc2ccc3ccc4ccc5cccc6c(c1)c2c3c4c56`, the max response was -2.73%.
As for `CC1(C)CC(OC(=O)CCCCCCCCC(=O)OC2CC(C)(C)NC(C)(C)C2)CC(C)(C)N1`, the max response was -4.12%.
In the case of `CC(C)C(=O)OC(=O)C(C)C`, the max response is -0.54%.
For the molecule `CCCCCCCCCCCCCCN`, the max response was -1.81%.
With `C[C@]12CC[C@@H]3c4ccc(O)cc4CC[C@H]3[C@@H]1CC[C@H]2O`, the max response was -0.0791%.
For the molecule `CC[C@H](C)C1O[C@]2(C=C[C@@H]1C)C[C@@H]1C[C@@H](C/C=C(\C)[C@@H](O[C@H]3C[C@H](OC)[C@@H](O[C@H]4C[C@H](OC)[C@H](NC(C)=O)[C@H](C)O4)[C@H](C)O3)[C@@H](C)/C=C/C=C3\CO[C@@H]4[C@H](O)C(C)=C[C@@H](C(=O)O1)[C@]34O)O2` (stereo not given in full), the max response was 6.61%.
Still for that read-out and setting: the figure for `C=C(C)C(=O)OCCCCCCCCCCCC` is -1.38%.
For the molecule `CCCCCC1CCC(=O)O1` (stereo not given), the max response is -1.42%.
`CCCCOCCOCCOC(C)=O`: the max response was -0.313%.
For the molecule `CNc1nc(=O)n(C2CCC(O)CC2)c(=O)n1C` (stereo not given), the max response is -1.33%.
For the molecule `O=c1[nH]sc2ccccc12`, the max response was -8.62%.
Turning to `CCOC(=O)C(C)Oc1ccc(Oc2cnc3cc(Cl)ccc3n2)cc1` (stereo not given), the max response is 11.2%.
For `CCOCCOCCOCCO`, the max response is -1.08%.
On to `CC(C)c1ccc(C(C)C)cc1`, for which the max response was -2.48%.
On to `c1ccc(B(c2ccccc2)c2ccccc2)cc1`, for which the max response was -0.443%.
With `C1CCC2(CCCCO2)OC1`, the max response is 0.092%.
In the case of `BrC1CCC(Br)C(Br)CCC(Br)C(Br)CCC1Br` (stereo not given), the max response is -0.0514%.
The same measure, in the same setting: the figure for `COCCOCCOCCO` is 0.508%.
Same read-out and setting: with `CCOC(=O)COc1cc(-n2ncc(C(F)(F)F)c(C)c2=O)c(F)cc1Cl` the figure was -2.22%.
Turning to `CC(=O)c1c(C)c([N+](=O)[O-])c(C(C)(C)C)c([N+](=O)[O-])c1C`, the max response was 8.73%.

The record behind these values is PubChem BioAssay (NCATS).
